ATXN2 expr inh: Primary qHTS for Inhibitors of ATXN expression. Potency, µM (doses to about 57 µM), inactives show at the top dose activity change, negative = inhibition, actives largely listed as inhibitors. actives 0.72% (n = 360,000). HEK-293 ATXN2-luciferase reporter, luminescence, 24 h; further: on the % scale 0 is the no-effect control and ±100 the full control effect; nearly all actives have a fitted effect of over 55% in size
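ATXN2-luciferase reporter cells (luciferase flanked by upstream and downstream ATXN2 gene portions) were treated 24 h at 37 °C with compounds at up to 57 uM. SteadyGlo luminescence gave expression; GF-AFC fluorescence gave viability.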
HT1080-NT tox: qHTS for induction of synthetic lethality in tumor cells producing 2HG: qHTS for the HT-1080-NT fibrosarcoma cell line. HT-1080-NT fibrosarcoma viability, CellTiter-Glo ATP luminescence, 48 h. Potency, µM (top dose mostly 46.1 µM), for the others: at the highest dose activity, negative = less viability, actives largely listed as cytotoxic. actives 1.6% (n = 360,000);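 further: NT is the 2HG producing partner of a matched IDH1 knockdown line; 0% = DMSO-treated cells and -100% = media-only wells without cells; nearly all actives have a fitted effect of over 55% in size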
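Viability by CellTiter-Glo luminescence after 48 h compound exposure at 37C of HT-1080-NT cells (750/well, RPMI, 5% FBS). % activity scaled between DMSO wells and medium-only wells, then curve-fitted and categorized by curve class.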
ATXN viability: Viability Counterscreen for Primary qHTS for Inhibitors of ATXN expression. S2 cells (HEK-293 line with an ATXN2-luciferase reporter) viability, CellTiter-Fluor protease fluorescence, 24 h. actives 0.49% (n = 400,000). Potency, µM (titrated, usually from 56.7 µM), most hits filed as cytotoxic; further: nearly all actives have a fitted effect of over 40% in size
TGFb SMAD3 inh: qHTS for Inhibitors of TGF-b | Potency, µM (highest dose often 46.1 µM), for inactives: top-dose activity, negative = inhibition, actives largely listed as inhibitors | actives 1.2% (n = 410,000) | HepG2 CAGA-GFP TGF-b/SMAD3 reporter, GFP fluorescence, 18 h; TGF-beta stimulated, 500 pg/mL final; further: on the % scale 0 is the no-effect control and ±100 the full control effect; nearly all actives have a fitted effect of over 65% in size
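HEPG2 CAGA-GFP reporter cells (1000/well, DMEM with 1% FBS) received compounds, then recombinant TGF-beta at 500 pg/mL final for 18 hours at 37 degrees C. Per-cell GFP summed per well was normalised to unstimulated and stimulated DMSO controls before curve fitting.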
HT1080 IDH1KD tx: qHTS for induction of synthetic lethality in tumor cells producing 2HG: qHTS for the HT-1080-IDH1KD cell line. HT-1080 IDH1 knockdown viability, ATP luminescence, 48 h. Potency, µM (titrated, usually from 46.1 µM), for the others: at the highest dose activity, negative = toxicity, usual class: cytotoxic. actives 2% (n = 360,000). AID 686971, 2013;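 further: 0% = DMSO wells and -100% = cell-free medium wells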
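Cytotoxicity counter-line: IDH1KD HT-1080, 48 h, CellTiter-Glo. Curves classed by r2, magnitude and activity.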
HepG2 tox: qHTS for Inhibitors of TGF-b: Cytotox Counterscreen | HepG2 CAGA-GFP viability, ATP luminescence, 18 h | Potency, µM (series often up to 46.1 µM), without a hit: top-dose activity change, negative = cytotoxicity, most hits filed as cytotoxic | actives 0.76% (n = 410,000) | AID 588856, 2011
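HepG2 CAGA-GFP cells (1000/well, DMEM with 1% FBS) received compound, then TGF-beta at 500 pg/mL final, and were incubated 18 hours at 37 degrees C. Viability was read by CellTiter-Glo luminescence. Media-only wells were set as complete cell-killing and DMSO as no toxicity.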
An asterisk follows results filed as active; i = inactive; u = inconclusive; x = no result shown; ! = not confirmed by another sample. Compounds with a hit are over-represented: about 3.9% of the library has one in this group of screens. The call rests on the fitted dose curve; in most records, active means well fitted curve in the direction sought with a large enough effect; inconclusive means small, poorly fitted or top-dose-only effect, or another doubt; inactive means no such curve, though single readings can be large; an effect the other way counts as inactive or inconclusive. Potency means the concentration at half of the fitted maximal effect.

SMILES	ATXN2 expr inh	HT1080-NT tox	ATXN viability	TGFb SMAD3 inh	HT1080 IDH1KD tx	HepG2 tox
CCc1ccc(CNC(=O)Cn2ccc3cc(S(=O)(=O)N4CCCCCC4)ccc32)cc1	-14%	x	i	0%	x	-28%
Cc1cccnc1-c1cccc2c1OC(CNC(=O)Cc1c(C)noc1C)C2 (stereo not given)	x	x	i	x	x	x
CCOC(=O)CN1C(=O)S/C(=C\c2ccc(-c3ccc(C(=O)O)c(Cl)c3)o2)C1=O	-47%	9%	i	12%	5%	6%
COc1ccc(C(=O)NCCn2cc(SCc3cccc(F)c3)c3ccccc32)cc1OC	18µM*	x	u	u	x	-22%
Cc1ccc(CN2CCc3nnc(C(NS(C)(=O)=O)C(C)C)n3CC2)cc1C (stereo not given)	x	x	i	x	x	x
CCSc1ncc(Cl)c(C(=O)Nc2ccc(S(=O)(=O)Nc3nccc(C)n3)cc2)n1	-14%	x	i	-12%	x	-23%
CCn1ccnc1CN(C)Cc1cn(-c2cccc(C)c2)nc1-c1cccc(F)c1	x	-16%	25µM*	u	-29%	-106%
COc1ccccc1CN1CCOc2ccc(C(C)(O)COc3ccccc3)cc2C1 (stereo not given)	x	x	i	x	x	x
O=C(Nc1ccccc1C(F)(F)F)c1ccc(CN2CCC(Cc3ccccc3)CC2)cc1	-16%	16µM*	i	u	23µM*	-52%
CNC(=S)N/N=C/c1cn(Cc2ccc(F)cc2)c2ccccc12	-23%	-27%	u	u	-28%	-24%
COc1ccc2cc3cc(C(=O)N4CCN(c5cccc(Cl)c5)CC4)sc3nc2c1	8%	x	i	1%	x	3%
CC(C)(C)NC(=O)C(c1ccnc2ccccc12)n1c(=O)c(-c2cc3ccccc3[nH]2)nc2ccccc21 (stereo not given)	x	21µM*	x	x	23µM*	x
Cc1ccc(-c2nnc(N3CCC(C)CC3)c3ccccc23)cc1C	u	u	i	u	29µM*	-20%
CCOC(=O)CC(=O)CSc1nc(CC)c(C)cc1C#N	-28%	12%	u	19%	7%	20%
C=C(C)c1cccc(C(C)(C)NC(=O)Nc2nncs2)c1	-5%	-8%	i	-6%	-15%	-13%
CC(=O)Nc1ccc(NC(=O)C(C)OC(=O)c2ccc(S(=O)(=O)N3CCCCC3)cc2)cc1 (stereo not given)	u	23µM*	u	0%	u	0%
Clc1ccc(Cn2ncc3c(N4CCCCC4)ncnc32)cc1	-17%	-7%	i	1%	-11%	-2%
CCOC(=O)[C@H](CCc1ccccc1)N[C@H]1CS[C@H](c2cccs2)CN(CC(=O)O)C1=O	70%	x	i	x	x	x
Cc1cccc2c1NC(=O)/C2=C\C(=O)c1cccs1	u	18µM*	i	10µM*	16µM*	-16%
CCCCCCCCCCCCCCCC[n+]1cccc(C(=O)N(CC)CC)c1	32µM*!	u	32µM*	u	21µM*!	13µM*!
COc1cc2oc(=O)c(CC(=O)N3CCCCC3)c(C)c2cc1Cl	3%	x	i	0%	x	-2%
COc1ccc(CNCC(O)(c2ccc(F)cc2)c2ccc(F)cc2)cc1OC	-26%	u	i	u	u	-41%
O=C(c1ccc(N2CCC(NCCCn3ncc4ccccc43)CC2)cc1)N1CCOCC1	x	x	i	x	x	x
CCC(=O)N1CCc2cc(S(=O)(=O)NC(C(=O)NCCc3ccc(OC)c(OC)c3)C(C)C)ccc21 (stereo not given)	14%	x	i	-1%	x	-18%
CN(C)c1ccc(/C=N/NC(=O)c2ccccc2Cl)cc1	15%	12µM*	i	-5%	8.2µM*	2%
SMILES	ATXN2 expr inh	HT1080-NT tox	ATXN viability	TGFb SMAD3 inh	HT1080 IDH1KD tx	HepG2 tox
O=C(c1ccc2c(c1)N(Cc1ccc(F)cc1)C(=O)c1ccccc1S2(=O)=O)N1CCN(Cc2ccccc2)CC1	-33%	x	i	3.5µM*	x	-23%
O=C(CCS(=O)(=O)Cc1ccccc1)Nc1nncs1	50%	-14%	i	1%	0%	-14%
Cc1ccc(NC(=O)c2nc(S(=O)(=O)Cc3ccc(F)cc3)ncc2Cl)cc1C	x	x	x	5.6µM*	x	7.1µM*
CCN(CC)C(=O)[C@H]1CC(CC(=O)NC/C=C(\C)CCC=C(C)C)C(=O)N2CCc3c([nH]c4ccccc34)[C@]12C (stereo not given in full)	u	6%	u	16µM*	2%	-104%
Oc1ccc(N=Nc2ccc3c(c2)OCCO3)c2cccnc12	u	u	10µM*	4%	1.3µM*	1%
Cc1ccccc1Nc1c(-c2ccncc2)nc2ccc(Cl)cn12	-4%	1%	u	16µM*	-10%	18µM*
Cc1cc(C)cc(NS(=O)(=O)c2ccc3[nH]cc(C(=O)N(C)Cc4ccccc4)c(=O)c3c2)c1	11%	x	i	u	x	-8%
CN1CCCN(C(=O)c2cccc(Cl)c2)CC1	8%	-2%	i	-27%	2%	-1%
CC(=O)c1cccc(Nc2ccc3cc(S(=O)(=O)N4CCCC4)ccc3n2)c1	-12%	x	i	-32%	x	-19%
CN(C)CC=CC(=O)Nc1cc2c(Nc3ccc(F)c(Cl)c3)ncnc2cc1O[C@H]1CCOC1	27µM*	x	x	x	x	x
CCOc1ccccc1N(CC)C(=O)c1cc2c(=O)n(CC)c3ccccc3c2s1	u	x	u	18µM*	x	-44%
COc1ccc(C(C)(O)c2nc(-c3ccccc3C)cs2)cc1 (stereo not given)	-23%	u	i	u	9.2µM*	-17%
COc1ccc(-c2cc(=O)c3ccccc3[nH]2)cc1	4%	10%	i	u	6%	-9%
CN(Cc1ccccc1)c1nc(N)nc(Cl)c1C=O	u	u	u	-14%	18µM*	-9%

Assay outcomes as filed in PubChem BioAssay.
